Our source for the Potency values is PubChem BioAssay (Tox21).

A short description of assay [1]: cAMP Responsive Elements (CRE) small molecule antagonists, cell-based qHTS assay: qHTS cell viability counter screen (AID 2060913). Also: nearly all actives have a fitted effect of over 40% in size. Put shortly:
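CRE-bla HEK293T cells (2,000/well, 18 h) given compound plus NKH477 0.25 uM final for 3 h at 37C; viability counter-screen by CellTiter-Glo luminescence in same wells after 30 min.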
A general note: In qHTS, concentration-response curves come from the screen itself.

Assay [2] is described as follows: cAMP Responsive Elements (CRE) small molecule agonists, cell-based qHTS assay: qHTS cell viability counter screen (AID 2060914).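 Also: viability read after 3 h of compound exposure; nearly all actives have a fitted effect of over 50% in size.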 Put shortly:
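CRE-bla HEK293T cells in 10% dialyzed FBS medium were exposed to compounds for 3 h at 37C after 18 h plating. CellTiter-Glo was then added in the same wells, and luminescence was read after 30 min at room temperature.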

Inconclusive results are not listed. A call without a number means that no potency is given here. The source made the active and inactive calls. Calls follow the shape of the dose curve; as a rule, active = well fitted cell-killing curve with a large enough effect in the repeat runs; inconclusive = weak or mixed curves, or effect the other way; inactive = flat fitted curve, though single readings scatter.

For the compound `NC1(c2ccccc2)CCCCC1`, the Potency entry in assay [1] and in assay [2] was “inactive” in each case.

Regarding `CCN(CC)CCOC(=O)C(C)(c1ccccc1)c1ccccc1`, the Potency result in assay [1] and in assay [2] was “inactive” in each case.

For the compound `CCCCC(=O)Cl`, the Potency result in assay [1] and in assay [2] was “inactive” in each case.

Regarding `CCCCCCCCCCCC#N`, the Potency result in assay [1] and in assay [2] was “inactive” throughout.

As for `O=c1[nH]c2ccccc2n1CCCN1CCC(n2c(=O)[nH]c3cc(Cl)ccc32)CC1`, the Potency result in assay [1] and in assay [2] was “inactive” in each case.

In the case of `c1cc[n+]2c(c1)-c1cccc[n+]1CC2`, the Potency result in assay [1] and in assay [2] was “inactive” in each case.

On to `CC[C@]1(O)CC[C@H]2[C@@H]3CCC4=CCCC[C@@H]4[C@H]3CC[C@@]21C`, for which the Potency entry in assay [1] and in assay [2] was “inactive” throughout.

Regarding `CC(Cc1ccccc1)N(C)Cc1ccco1` (stereo not drawn), the Potency result in assay [1] and in assay [2] was “inactive” in each case.

`Cn1cc[n+](C)c1` (tested in a mixture with another compound): the Potency result in assay [1] and in assay [2] was “inactive” throughout.

On to `CCCCCCCCCCCCCl`, for which the Potency result in assay [1] and in assay [2] was “inactive” in each case.

For the compound `CCOP(=O)(OCC)OP(=O)(OCC)OCC`, the Potency result in assay [1] and in assay [2] was “inactive” in each case.

On to `CCC(C)(C)c1cc(-n2nc3ccccc3n2)c(O)c(C(C)(C)CC)c1`, for which the Potency entry in assay [1] and in assay [2] was “inactive” in each case.

Turning to `O=NN1CCCCCCC1`, the Potency result in assay [1] and in assay [2] was “inactive” throughout.

Take `COc1ccc(Cc2nccc3cc(OC)c(OC)cc23)cc1OC`: the Potency entry in assay [1] and in assay [2] was “inactive” in each case.

In the case of `CC#C[C@]1(O)CC[C@H]2[C@@H]3C[C@H](C)C4=CC(=O)CC[C@]4(C)[C@H]3CC[C@@]21C`, the Potency result in assay [1] and in assay [2] was “inactive” each time.

Consider `CC(O)(CS(=O)(=O)c1ccc(F)cc1)C(=O)Nc1ccc(C#N)c(C(F)(F)F)c1` (stereo not drawn), for which the Potency result in assay [1] and in assay [2] was “inactive” in each case.

Turning to `CCOCCOC(C)=O`, the Potency entry in assay [1] and in assay [2] was “inactive” each time.

Regarding `COP(=O)(OC)OC`, the Potency entry in assay [1] and in assay [2] was “inactive” throughout.

As to `Sc1ccccc1Cl`, the Potency entry in assay [1] and in assay [2] was “inactive” throughout.

For the compound `CCOP(=S)(OCC)Oc1nc(Cl)n(C(C)C)n1`, the Potency entry in assay [1] and in assay [2] was “inactive” in each case.

`c1ccc(N2CCNCC2)cc1`: the Potency entry in assay [1] and in assay [2] was “inactive” throughout.

For the compound `COc1ccc(C=O)cc1OC`, the Potency entry in assay [1] and in assay [2] was “inactive” in each case.

Consider `COC(=O)c1sccc1S(=O)(=O)NC(=O)Nc1nc(C)nc(OC)n1`, for which the Potency result in assay [1] and in assay [2] was “inactive” in each case.

For `Nc1c(Br)cc([N+](=O)[O-])cc1[N+](=O)[O-]`, the Potency result in assay [1] and in assay [2] was “inactive” each time.

With `O=C(O)CC(Cl)C(=O)O` (stereo not drawn), the Potency result in assay [1] and in assay [2] was “inactive” each time.

For `ClP(Cl)(Cl)(Cl)Cl`, the Potency result in assay [1] and in assay [2] was “inactive” throughout.

Regarding `C[N+]1(CCC(C(N)=O)(c2ccccc2)c2ccccc2)CCCCC1`, the Potency result in assay [1] and in assay [2] was “inactive” each time.

`CN1C(=O)CN=C(c2ccccc2)c2cc([N+](=O)[O-])ccc21`: the Potency result in assay [1] and in assay [2] was “inactive” throughout.

As to `CCC(=O)c1ccccc1`, the Potency result in assay [1] and in assay [2] was “inactive” in each case.

In the case of `O=C(O)c1ccccn1`, the Potency entry in assay [1] and in assay [2] was “inactive” throughout.

Regarding `Oc1cccc(Cl)c1`, the Potency entry in assay [1] and in assay [2] was “inactive” in each case.

Consider `CC(C)(C)NCC(O)c1cc(Cl)c(N)c(C(F)(F)F)c1` (stereo not drawn), for which the Potency result in assay [1] and in assay [2] was “inactive” each time.

For `COC(=O)C(c1ccccc1)C1CCCCN1` (stereo not drawn), the Potency result in assay [1] and in assay [2] was “inactive” in each case.

On to `COc1ccc(C(=O)N2CCCC2=O)cc1`, for which the Potency entry in assay [1] and in assay [2] was “inactive” throughout.

Turning to `O=C(NC(=O)c1c(F)cccc1F)Nc1cc(Cl)c(OC(F)(F)C(F)F)c(Cl)c1`, the Potency result in assay [1] and in assay [2] was “inactive” throughout.

Take `CC(C)C1(C)N=C(c2ncccc2C(=O)O)NC1=O` (stereo not drawn): the Potency entry in assay [1] and in assay [2] was “inactive” in each case.

For the compound `O=S1(=O)OC(c2cc(Br)c(O)c(Br)c2)(c2cc(Br)c(O)c(Br)c2)c2ccccc21`, the Potency result in assay [1] and in assay [2] was “inactive” each time.

Turning to `O=[N+]([O-])c1cc(C(F)(F)F)c(Cl)c([N+](=O)[O-])c1Cl`, the Potency entry in assay [1] and in assay [2] was “inactive” throughout.

Turning to `CCOP(=S)(OCC)SCn1nnc2ccccc2c1=O`, the Potency entry in assay [1] and in assay [2] was “inactive” throughout.

Take `O=C(NC(=O)c1c(F)cccc1F)Nc1ccc(Oc2ccc(C(F)(F)F)cc2Cl)cc1F`: the Potency result in assay [1] and in assay [2] was “inactive” in each case.

With `CN1C(=O)C(O)N=C(c2ccccc2)c2cc(Cl)ccc21` (stereo not drawn), the Potency entry in assay [1] and in assay [2] was “inactive” in each case.

As for `C[C@H]1CC[C@@H]2[C@@H](C)[C@H]3[C@H](C[C@H]4[C@@H]5CC=C6CC(O[C@@H]7O[C@H](CO)[C@H](O)[C@H](O[C@@H]8O[C@H](CO)[C@@H](O)[C@H](O)[C@H]8O)[C@H]7O[C@H]7O[C@@H](C)[C@H](O)[C@@H](O)[C@H]7O)CC[C@]6(C)[C@H]5CC[C@]34C)N2C1` (stereo partly drawn), the Potency result in assay [1] and in assay [2] was “inactive” each time.

For `O=C(O)c1c(Cl)ccc2cc(Cl)cnc12`, the Potency entry in assay [1] and in assay [2] was “inactive” throughout.

For `CC(C)(Cl)[N+](=O)[O-]`, the Potency result in assay [1] and in assay [2] was “inactive” throughout.

Turning to `Clc1nc(Cl)nc(Cl)n1`, the Potency result in assay [1] and in assay [2] was “inactive” in each case.

In the case of `Cc1cc(=O)[nH]o1`, the Potency result in assay [1] and in assay [2] was “inactive” each time.

For the compound `CC[C@H](O)C(C[C@H](C)N(C)C)(c1ccccc1)c1ccccc1`, the Potency result in assay [1] and in assay [2] was “inactive” each time.

Turning to `CN(C)N`, the Potency result in assay [1] and in assay [2] was “inactive” throughout.

Regarding `CCc1cccc(C)c1N(C(=O)CCl)[C@@H](C)COC`, the Potency entry in assay [1] and in assay [2] was “inactive” each time.
